According to PubChem BioAssay (NCATS):
Results filed as inconclusive are left out. Active and inactive are the calls of the source. Calls follow the shape of the dose curve; as a rule, active = well fitted inhibition curve with a large enough effect; inconclusive = small, poorly fitted or top-dose-only effect; inactive = flat fitted curve, though single readings scatter.

Tested on: CRL-7250
Assay: qHTS assay to identify novel small-molecules to repurpose for Merkel cell carcinoma treatment (AID 1296009); also: nearly all actives have a fitted effect of over 60% in size
Details: MCC and control cell lines, CellTiter-Glo viability, 72 h; series mostly up to 44.8 µM
Summary of the method: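 Cells were treated for 72 hr at 37 degree celsius with compounds in 8- or 11-point dose response. Viability was read by CellTiter-Glo luminescence, normalized to no-cell (cytotoxicity) and DMSO controls.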

Compound	outcome
CN(C)c1ccc(O)c2c1C[C@H]1C[C@H]3[C@H](N(C)C)C(=O)C(C(N)=O)=C(O)[C@@]3(O)C(=O)C1=C2O	inactive
CC1(C)S[C@@H]2[C@H](NC(=O)Cc3ccccc3)C(=O)N2[C@H]1C(=O)O (tested in a mixture with another compound)	inactive
O[C@@H]1CO[C@H]2[C@@H]1OC[C@@H]2O	inactive
COc1cc(Cc2cnc(N)nc2N)cc(OC)c1OC	inactive
O=C1CCC(N2C(=O)c3ccccc3C2=O)C(=O)N1 (stereo not given)	inactive
OCCN(CCO)c1nc(N2CCCCC2)c2nc(N(CCO)CCO)nc(N3CCCCC3)c2n1	inactive
O=C1NC(c2ccccc2)(c2ccccc2)C(=O)N1COP(=O)(O)O	inactive
CS(=O)(=O)CCNCc1ccc(-c2ccc3ncnc(Nc4ccc(OCc5cccc(F)c5)c(Cl)c4)c3c2)o1	inactive
CC1=C(C(=O)O)N2C(=O)[C@@H](NC(=O)[C@H](N)c3ccc(O)cc3)[C@H]2SC1	inactive
Cc1ccc(C)c(OCCCC(C)(C)C(=O)O)c1	inactive
CNCCc1ccccn1	inactive
O=c1c(O)c(-c2ccc(O)c(O)c2)oc2cc(O)cc(O)c12	inactive
C[C@@H]1CC(=O)NN=C1c1ccc(NN=C(C#N)C#N)cc1	inactive
CCC1C(=O)OCC1Cc1cncn1C (stereo not given)	inactive
CC(CN(C)C)CN1c2ccccc2CCc2ccccc21 (stereo not given)	inactive
Oc1cn2c(n1)Nc1ccc(Cl)c(Cl)c1C2	inactive [at 17.4 µM]
NC(=O)c1cn(Cc2c(F)cccc2F)nn1	inactive
COC(c1ccccc1)(c1ccccc1)[C@H](Oc1nc(C)cc(C)n1)C(=O)O	inactive
O=c1n(CCCN2CCN(c3cccc(Cl)c3)CC2)nc2ccccn12	inactive
CN1CCN(C2=Nc3ccccc3Oc3ccc(Cl)cc32)CC1	inactive

Compound	outcome
CCCCCOC(=O)Nc1nc(=O)n([C@@H]2O[C@H](C)[C@@H](O)[C@H]2O)cc1F	inactive
Cc1[nH]cnc1CN1CCc2c(c3ccccc3n2C)C1=O	inactive
NC12CC3CC(CC(C3)C1)C2	inactive
CCCN[C@H]1CCc2nc(N)sc2C1	inactive
O=NN(CCCl)C(=O)NCCCl	inactive
COc1cc2nc(N3CCN(C(=O)C4CCCO4)CC3)nc(N)c2cc1OC (stereo not given)	inactive
Cc1nc(-c2ccc(OCC(C)C)c(C#N)c2)sc1C(=O)O	inactive
CCCNCC(O)COc1ccccc1C(=O)CCc1ccccc1 (stereo not given)	inactive
C[C@@H](O)[C@H]1C(=O)N2C(C(=O)O)=C(S[C@@H]3CN[C@H](C(=O)N(C)C)C3)[C@H](C)[C@H]12	inactive
CC(c1cc2ccccc2s1)N(O)C(N)=O (stereo not given)	inactive
O=C1[C@H](CC[C@H](O)c2ccc(F)cc2)[C@@H](c2ccc(O)cc2)N1c1ccc(F)cc1	inactive
CN1CCC[C@@H]1Cc1c[nH]c2ccc(CCS(=O)(=O)c3ccccc3)cc12	inactive
C[C@H]1c2cccc(O)c2C(O)=C2C(=O)[C@]3(O)C(O)=C(C(N)=O)C(=O)[C@@H](N(C)C)[C@@H]3[C@@H](O)[C@@H]21	inactive
CS(=O)(=O)OCCCCOS(C)(=O)=O	inactive
NCCCC(O)(P(=O)(O)O)P(=O)(O)O	inactive
Cc1cc2c(s1)Nc1ccccc1N=C2N1CCN(C)CC1	inactive
CN(C)CCc1c[nH]c2ccc(C[C@H]3COC(=O)N3)cc12	inactive
CCN(CC)C(=S)SSC(=S)N(CC)CC	inactive
Nc1cc(-c2ccncc2)c[nH]c1=O	inactive
C1N2CN3CN1CN(C2)C3	inactive
